In ChEMBL document CHEMBL3988442, “University of Dundee, Small-Polar-MMV Screening Library” (2021) one finds Percent Effect data, which are given here for ten compounds.

Parameters in all cases: scale not given: direction of the effect not stated beside the values
For experiment [1], the target named is Protein translocase subunit SecA (Escherichia coli (strain K12)) (UniProt P10408). In words: Assay to Identify E. coli SecA ATPase Inhibitors. The class given is functional. Conditions: 30 µM.
Experiment [2] deals with T1, Ubiquitin-activating enzyme e1, putative (Leishmania donovani (strain BPK282A1)) (UniProt E9BSI1).
T1 sequence (whole entry): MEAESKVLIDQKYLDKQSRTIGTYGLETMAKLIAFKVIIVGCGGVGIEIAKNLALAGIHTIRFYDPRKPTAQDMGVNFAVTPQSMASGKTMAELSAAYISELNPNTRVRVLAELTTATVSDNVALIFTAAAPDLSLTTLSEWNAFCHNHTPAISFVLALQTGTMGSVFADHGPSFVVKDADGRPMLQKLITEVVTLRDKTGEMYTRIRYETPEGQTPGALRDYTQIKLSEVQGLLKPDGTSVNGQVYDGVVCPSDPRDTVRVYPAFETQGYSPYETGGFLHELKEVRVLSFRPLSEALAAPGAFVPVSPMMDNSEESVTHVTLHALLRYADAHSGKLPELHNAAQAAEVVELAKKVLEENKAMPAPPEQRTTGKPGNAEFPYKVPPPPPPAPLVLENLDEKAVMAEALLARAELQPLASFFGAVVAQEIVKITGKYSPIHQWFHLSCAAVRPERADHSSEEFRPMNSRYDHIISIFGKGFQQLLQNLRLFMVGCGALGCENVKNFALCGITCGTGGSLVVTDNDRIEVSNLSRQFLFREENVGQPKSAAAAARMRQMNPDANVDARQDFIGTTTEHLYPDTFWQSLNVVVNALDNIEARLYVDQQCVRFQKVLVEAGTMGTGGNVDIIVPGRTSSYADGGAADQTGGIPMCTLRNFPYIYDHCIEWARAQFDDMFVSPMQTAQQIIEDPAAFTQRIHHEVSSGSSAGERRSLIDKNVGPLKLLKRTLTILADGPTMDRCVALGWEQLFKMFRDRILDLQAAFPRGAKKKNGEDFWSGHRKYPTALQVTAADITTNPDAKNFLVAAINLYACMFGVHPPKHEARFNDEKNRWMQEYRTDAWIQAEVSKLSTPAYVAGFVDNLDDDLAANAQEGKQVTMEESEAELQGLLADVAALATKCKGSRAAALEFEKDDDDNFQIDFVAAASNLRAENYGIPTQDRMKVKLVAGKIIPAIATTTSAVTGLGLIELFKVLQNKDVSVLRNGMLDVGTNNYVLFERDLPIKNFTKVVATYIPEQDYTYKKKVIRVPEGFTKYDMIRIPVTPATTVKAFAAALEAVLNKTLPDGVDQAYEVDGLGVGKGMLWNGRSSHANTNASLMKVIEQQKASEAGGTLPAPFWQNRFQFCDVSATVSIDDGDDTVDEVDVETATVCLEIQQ
In words: Leishmania donovani Ubiquitin Activating Enzyme (LdE1). The class given is functional. The note with it: 30 µM.

Experiment [3] addresses AMP-activated protein kinase, AMPK (Homo sapiens) (UniProt P54646+O43741+P54619+Q9UGJ0+Q9Y478+Q13131+Q9UGI9). Nature of the experiment: AMP-dependent Kinase enzyme assay. An in vitro enzyme assay that detects ADP turnover that is directly proportional to AMPK activity. This uses naive AMPK that is activated during the assay with MK-8722. The class given is functional. The note with it: 30 µM.

The target in experiment [4] is Sialic acid-binding Ig-like lectin 9 (Homo sapiens) (UniProt Q9Y336). Nature of the experiment: Hs-Siglec9 ALPHAscreen SOP 20170721. The note with it: 10 µM. (Bead proximity is the source of the signal in Alpha formats.)
Chain of Sialic acid-binding Ig-like lectin 9 (Homo sapiens) (Q9Y336 whole entry): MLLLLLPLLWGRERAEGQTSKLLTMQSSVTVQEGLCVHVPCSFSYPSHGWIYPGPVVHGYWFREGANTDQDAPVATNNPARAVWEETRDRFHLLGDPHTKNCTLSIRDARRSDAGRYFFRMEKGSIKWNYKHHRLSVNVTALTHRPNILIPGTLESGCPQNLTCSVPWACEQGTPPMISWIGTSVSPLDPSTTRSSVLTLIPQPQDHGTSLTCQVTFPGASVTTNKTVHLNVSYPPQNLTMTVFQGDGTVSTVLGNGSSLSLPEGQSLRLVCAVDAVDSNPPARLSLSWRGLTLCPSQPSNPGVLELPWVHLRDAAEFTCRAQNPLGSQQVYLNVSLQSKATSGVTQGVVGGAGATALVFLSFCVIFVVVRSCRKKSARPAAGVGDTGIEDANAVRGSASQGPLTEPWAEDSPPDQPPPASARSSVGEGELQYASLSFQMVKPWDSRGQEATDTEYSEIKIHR
For experiment [5], the system named is Trypanosoma cruzi. Nature of the experiment: Trypanosoma cruzi phosphomannomutase and mannose-1-phosphate guanylyltransferase assay. The class given is functional. The note with it: 10 µM.
Experiment [6] deals with T2, Arginase-2, mitochondrial (Homo sapiens) (UniProt P78540).
T2 sequence (whole entry): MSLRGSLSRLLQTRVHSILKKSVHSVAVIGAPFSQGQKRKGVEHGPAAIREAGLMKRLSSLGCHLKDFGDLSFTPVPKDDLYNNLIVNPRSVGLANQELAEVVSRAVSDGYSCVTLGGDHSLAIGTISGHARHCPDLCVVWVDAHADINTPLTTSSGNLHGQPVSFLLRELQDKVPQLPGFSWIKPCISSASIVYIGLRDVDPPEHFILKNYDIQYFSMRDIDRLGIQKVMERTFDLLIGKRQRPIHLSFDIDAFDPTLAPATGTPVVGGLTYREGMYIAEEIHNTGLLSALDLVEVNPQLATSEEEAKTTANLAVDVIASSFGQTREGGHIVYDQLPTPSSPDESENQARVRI
In words: in vitro enzyme assay to detect the production of urea directly proportional to the activity of Arginase II. Note: in the data most compounds retested in dose-response had high values. The class given is functional. The note with it: 33.3 µM.

Experiment [7] has as its target T3, Proteasome subunit beta (Trypanosoma cruzi) (UniProt O96673).
T3 sequence (whole entry): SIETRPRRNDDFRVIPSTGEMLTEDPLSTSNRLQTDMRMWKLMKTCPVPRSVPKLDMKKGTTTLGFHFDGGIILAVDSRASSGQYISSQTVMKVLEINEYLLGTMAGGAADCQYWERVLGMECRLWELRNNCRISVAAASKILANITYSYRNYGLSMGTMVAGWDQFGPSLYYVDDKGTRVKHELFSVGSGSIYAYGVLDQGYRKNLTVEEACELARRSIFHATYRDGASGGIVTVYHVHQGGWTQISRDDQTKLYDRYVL
In words: Trypanosoma cruzi proteasome chymotrypsin-like activity (TcProtChymo) assay. Note: in the data most compounds retested in dose-response had high values. In kind it is functional. Conditions: 9.37 µM.

For experiment [8], the species on record is Homo sapiens. Nature of the experiment: To identify inhibition of the IFN signalling (Jak-Stat) pathway via expression of an eGFP reporter gene under the control of an IFN-stimulated response element (ISRE) containing MxA promoter. In kind it is functional. The note with it: 30 µM. (A reporter such as luciferase makes a cellular process visible.)
In experiment [9] the target is T4, Tyrosyl-tRNA synthetase, putative (Trypanosoma cruzi (strain CL Brener)) (UniProt Q4DSP6).
T4 sequence (whole entry): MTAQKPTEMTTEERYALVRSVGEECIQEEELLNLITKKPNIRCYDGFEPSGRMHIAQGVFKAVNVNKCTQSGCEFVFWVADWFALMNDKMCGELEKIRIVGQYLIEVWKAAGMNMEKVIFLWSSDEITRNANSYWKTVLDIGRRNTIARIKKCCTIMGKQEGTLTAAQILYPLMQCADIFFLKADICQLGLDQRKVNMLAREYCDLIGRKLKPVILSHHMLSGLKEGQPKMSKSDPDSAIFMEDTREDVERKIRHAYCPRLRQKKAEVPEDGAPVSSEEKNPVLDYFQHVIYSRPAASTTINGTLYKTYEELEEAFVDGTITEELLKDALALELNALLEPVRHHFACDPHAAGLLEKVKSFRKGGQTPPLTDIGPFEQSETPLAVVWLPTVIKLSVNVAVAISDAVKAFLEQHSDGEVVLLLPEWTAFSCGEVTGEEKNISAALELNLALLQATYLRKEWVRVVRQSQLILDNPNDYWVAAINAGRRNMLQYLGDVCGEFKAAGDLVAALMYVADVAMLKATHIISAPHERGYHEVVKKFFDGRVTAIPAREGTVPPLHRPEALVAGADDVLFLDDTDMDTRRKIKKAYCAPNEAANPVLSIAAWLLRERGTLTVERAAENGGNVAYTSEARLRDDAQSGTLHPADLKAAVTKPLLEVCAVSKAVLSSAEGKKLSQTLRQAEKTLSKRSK
Nature of the experiment: Trypanosoma cruzi tyrosyl tRNA synthetase (TcYRS) _High Tyrosine SOP. Note: in the data most compounds retested in dose-response had high values. In kind it is functional. Conditions: 30 µM.

The target in experiment [10] is T4, Tyrosyl-tRNA synthetase, putative (Trypanosoma cruzi (strain CL Brener)). In words: Trypanosoma cruzi tyrosyl tRNA synthetase (TcYRS) SOP. The class given is functional. The note with it: 30 µM.
Experiment [11] addresses Chromo domain-containing protein 1 (Saccharomyces cerevisiae (strain ATCC 204508 / S288c) (Baker's yeast)) (UniProt P32657). In words: ScCHD-1 Enzyme Inhibition Assay. Note: in the data most compounds retested in dose-response had high values. Conditions: 30 µM. In kind it is functional.
Experiment [12] has as its system N/A. In words: Trypanosoma cruzi proteasome luciferase counter-screen. In kind it is functional. Conditions: 9.37 µM. Background: The purpose of a counterscreen is to sort out artefacts and off-target activity.

Several values for one entry are separate records, joined by “and”; a condition that tells them apart may be missing. Equal entries are not always repeated. For some assays here: Measured potencies and affinities stand elsewhere.

Chain of Chromo domain-containing protein 1 (Saccharomyces cerevisiae (strain ATCC 204508 / S288c) (Baker's yeast)) (P32657 whole entry, the tested form may be a part): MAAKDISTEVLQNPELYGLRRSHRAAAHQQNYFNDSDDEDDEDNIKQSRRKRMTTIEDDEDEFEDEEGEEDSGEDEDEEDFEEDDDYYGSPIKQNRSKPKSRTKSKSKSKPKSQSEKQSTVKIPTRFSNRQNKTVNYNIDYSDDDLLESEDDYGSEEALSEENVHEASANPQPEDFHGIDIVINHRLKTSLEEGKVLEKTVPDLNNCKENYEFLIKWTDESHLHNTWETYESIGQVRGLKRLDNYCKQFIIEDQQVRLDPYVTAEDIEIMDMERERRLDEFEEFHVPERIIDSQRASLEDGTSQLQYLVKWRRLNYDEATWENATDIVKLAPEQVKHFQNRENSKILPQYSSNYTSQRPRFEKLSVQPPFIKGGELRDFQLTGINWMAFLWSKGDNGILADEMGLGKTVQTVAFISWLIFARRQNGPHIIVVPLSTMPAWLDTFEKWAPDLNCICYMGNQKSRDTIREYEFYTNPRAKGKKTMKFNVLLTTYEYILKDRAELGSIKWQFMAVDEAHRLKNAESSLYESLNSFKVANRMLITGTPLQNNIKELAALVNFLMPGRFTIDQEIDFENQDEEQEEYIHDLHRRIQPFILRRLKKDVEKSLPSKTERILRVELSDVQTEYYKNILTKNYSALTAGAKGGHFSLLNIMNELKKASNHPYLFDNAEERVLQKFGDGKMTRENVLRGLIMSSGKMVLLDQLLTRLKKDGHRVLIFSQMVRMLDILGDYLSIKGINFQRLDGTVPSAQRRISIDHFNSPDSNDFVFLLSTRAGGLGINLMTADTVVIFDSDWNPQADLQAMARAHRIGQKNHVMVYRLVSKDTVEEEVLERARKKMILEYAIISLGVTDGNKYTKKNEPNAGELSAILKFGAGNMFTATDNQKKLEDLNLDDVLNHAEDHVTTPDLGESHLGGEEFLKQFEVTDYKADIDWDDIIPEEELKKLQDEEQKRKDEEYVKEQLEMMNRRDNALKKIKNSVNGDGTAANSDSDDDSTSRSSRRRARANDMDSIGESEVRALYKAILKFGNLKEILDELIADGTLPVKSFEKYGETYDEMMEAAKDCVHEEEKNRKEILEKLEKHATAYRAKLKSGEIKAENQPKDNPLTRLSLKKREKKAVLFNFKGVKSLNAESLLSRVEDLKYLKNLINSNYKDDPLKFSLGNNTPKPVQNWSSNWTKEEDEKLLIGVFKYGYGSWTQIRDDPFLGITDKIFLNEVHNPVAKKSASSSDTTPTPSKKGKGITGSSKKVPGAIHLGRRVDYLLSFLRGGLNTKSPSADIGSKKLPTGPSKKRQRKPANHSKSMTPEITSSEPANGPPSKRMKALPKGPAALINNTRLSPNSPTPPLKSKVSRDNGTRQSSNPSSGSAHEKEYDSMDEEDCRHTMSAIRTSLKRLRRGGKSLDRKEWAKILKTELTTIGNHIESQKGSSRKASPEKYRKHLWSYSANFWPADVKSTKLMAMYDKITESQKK
Chain of Protein translocase subunit SecA (Escherichia coli (strain K12)) (P10408 whole entry): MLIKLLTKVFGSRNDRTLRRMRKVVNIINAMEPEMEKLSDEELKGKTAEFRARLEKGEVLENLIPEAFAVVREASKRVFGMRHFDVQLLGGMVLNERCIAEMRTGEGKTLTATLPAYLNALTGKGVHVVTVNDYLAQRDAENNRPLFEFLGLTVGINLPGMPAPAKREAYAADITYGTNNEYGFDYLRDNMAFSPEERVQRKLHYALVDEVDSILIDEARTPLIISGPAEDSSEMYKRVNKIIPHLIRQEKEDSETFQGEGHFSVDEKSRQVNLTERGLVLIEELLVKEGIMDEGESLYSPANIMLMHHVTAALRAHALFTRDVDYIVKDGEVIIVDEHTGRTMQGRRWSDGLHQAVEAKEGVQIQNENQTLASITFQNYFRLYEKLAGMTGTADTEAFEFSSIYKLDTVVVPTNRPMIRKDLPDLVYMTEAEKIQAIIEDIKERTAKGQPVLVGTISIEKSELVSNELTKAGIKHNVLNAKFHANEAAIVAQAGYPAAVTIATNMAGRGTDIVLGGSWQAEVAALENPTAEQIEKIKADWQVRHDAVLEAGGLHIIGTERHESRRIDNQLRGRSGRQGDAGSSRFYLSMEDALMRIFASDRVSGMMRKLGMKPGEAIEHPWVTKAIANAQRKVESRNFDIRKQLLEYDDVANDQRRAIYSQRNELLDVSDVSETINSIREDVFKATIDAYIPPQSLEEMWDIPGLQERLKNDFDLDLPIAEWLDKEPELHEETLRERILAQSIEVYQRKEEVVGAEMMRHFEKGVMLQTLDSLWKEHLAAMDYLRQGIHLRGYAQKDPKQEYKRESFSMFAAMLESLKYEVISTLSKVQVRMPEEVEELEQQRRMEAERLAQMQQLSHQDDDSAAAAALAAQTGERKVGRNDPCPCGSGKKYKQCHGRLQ

Turning to `Cc1cncc(C(=O)N2CCC(Cn3cc(-c4ccsc4)nn3)CC2)c1`, the Percent Effect is -2.48% in [1]; 2.7% in [2]; 0.205% in experiment [3]; 2.1% in experiment [4]; -3.86% in [5]; -0.476% in [6]. The Percent Effect is 11.6% in [7]; 7.16% in experiment [8]; 1.59% in experiment [9]; 9.76% in experiment [10]; -1.22% in experiment [11].

With `CC(C)CN1CCCn2nc(CNC(=O)CCCc3cn[nH]c3)cc2C1`, the Percent Effect was -4.55% in [1]; 2.67% in experiment [2]; 1.75% in experiment [3]; 9.18% in experiment [4]; 6.91% in experiment [5]; -0.521% in experiment [6]. For the same compound, the Percent Effect was 10.8% in experiment [7]; 0.658% in [8]; 6.01% in experiment [9]; 11.1% in experiment [10]; -7.73% in experiment [11].

On to `CC(C)Cc1noc(CN2CCN(c3nccs3)CC2)n1`, for which the Percent Effect in experiment [1] is -8.59%; in [2] it was 10.4%; in experiment [3], 5.21%; in [4] it was 0.0825%; in experiment [5] it was -5.99%; in experiment [6] it was -2.13%. The Percent Effect in experiment [7] was 6.25%; in experiment [8] it was 33.3%; in [9], 0.971%; in experiment [10], 7.32%; in [11], -3.68%.

As to `CN(C)C(=O)N1CCOCC2(CCN(c3ncccn3)C2)C1` (stereo not given), the Percent Effect in [1] is -4.78%; in experiment [2], 8.11%; in experiment [3] it was -5.27%; in [4] it was 28.6%; in experiment [5], 6.35%; in [6] it was -1.24%. The Percent Effect in experiment [7] was 5.75%; in [8], -36.2%; in experiment [9] it was 6.45%; in [10] it was 11.1%; in experiment [11] it was -5.72%.

`CNC(=O)CC1CC2(CCN(Cc3nccs3)CC2)c2ccccc21` (stereo not given): the Percent Effect is -3.09% in experiment [1]; 16.2% in experiment [2]; -8.78% in [3]; 1.43% in [4]; 3.52% in [5]; 3.75% in [6]. The Percent Effect in [7] is 11.8%; in [8] it was -4.56%; in experiment [9], 7.92%; in [10], 8.54%; in experiment [11] it was -7.65%.

As for `OC(CN1CCOCC1)c1ccc(OC(F)(F)F)cc1` (stereo not given), the Percent Effect was -5.02% in experiment [1]; 2.7% in experiment [2]; 35.5% in experiment [3]; -1.38% in experiment [4]; 0.283% in experiment [5]; 0.401% in experiment [6]. Moreover, the Percent Effect in experiment [7] is 4.32%; in experiment [8] it was 1.68%; in experiment [9], 6.4%; in [10], 13.6%; in experiment [11] it was -7.59%.

For the compound `Cc1nn(C)c(C)c1C1COCCN1C(=O)c1n[nH]c2ccccc12` (stereo not given), the Percent Effect was -1.74% in [1]; 18.2% in experiment [2]; 2.92% in experiment [3]; -4.32% in [4]; 6.74% in experiment [5]; -0.712% in experiment [6]. Moreover, the Percent Effect was 17.2% and 17.5% in experiment [12]; -8.49% in [8]; 5.83% in experiment [9]; 21.9% in experiment [10]; -7.82% in [11].

Regarding `Cn1cccc1C(=O)N1CCc2ncnc(C3CC3)c2CC1`, the Percent Effect was -4.53% in experiment [1]; 13.3% in experiment [2]; 9.69% in experiment [3]; -5.45% in experiment [4]; -5.12% in [5]; -0.699% in experiment [6]. Further, the Percent Effect in [7] was 21.1%; in experiment [8], 22.4%; in experiment [9], 0%; in experiment [10], 6.41%; in experiment [11], -1.35%.

With `Cc1cc(C[S+]([O-])CC(=O)NCc2cccs2)no1` (stereo not given), the Percent Effect was -6.18% in experiment [1]; 10.4% in experiment [2]; 3.08% in [3]; 10.1% in [4]; 1.87% in experiment [5]; -6.05% in experiment [6]. Besides, the Percent Effect in experiment [7] is 1.01%; in experiment [8] it was 5.94%; in [9], 8.74%; in [10], 19.5%; in experiment [11], -5.87%.

With `O=S(=O)(Nc1cnn(C2CCOCC2)c1)c1c(F)cccc1F`, the Percent Effect in [1] is 1.19%; in [2], -2.6%; in [3] it was -13.6%; in experiment [4], 5.79%; in experiment [5], -2.66%; in [6] it was -1.94%. The Percent Effect in experiment [7] was 10.4%; in experiment [8] it was 5.2%; in experiment [9], 2.12%; in experiment [10], 1.28%; in [11], -4.35%.
